Inconclusive results are not listed. Unmarked numbers belong to inactive results. Active and inactive are the calls of the source. Calls follow the shape of the dose curve; as a rule, active = well fitted curve in the direction sought with a large enough effect; inconclusive = small, poorly fitted or top-dose-only effect, or another doubt; inactive = no such curve, though single readings can be large; an effect the other way counts as inactive or inconclusive.

Experiment [1] can be described thus: Primary redox qHTS assay for identification of artifact compounds. (AID 1845223). Put shortly:
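Redox-cycling detection via DTT (250 uM final) oxidation coupled to Amplex Red (25 uM)/HRP (250 mU/mL) in HBSS. 15 min preincubation plus 30 min after DTT, room temperature. Ex/Em 525/598 nm; 4-parameter Hill fit against DMSO and 10 uM DA3003.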

The nature of experiment [2]: Quantitative High-Throughput drug screen in 47 multiple myeloma cell lines against the NCATS MIPE library collection: FR4_PLB cell viability assay (AID 1918924; also: nearly all actives have a fitted effect of over 35% in size; also: potency is read from the fitted curve at half-maximal effect). The essentials: (§1)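 Relative luminescence from CellTiter-Glo served as the viability signal, referenced to DMSO-treated (100%) and cell-free medium (0%) controls. Treatment lasted 48 hours at 37C with 500 cells per well.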

Experiment [3] in a line: Quantitative High-Throughput drug screen in 47 multiple myeloma cell lines against the NCATS MIPE library collection: Delta47_JCRB cell viability assay (AID 1918925; also: nearly all actives have a fitted effect of over 45% in size; also: potency is read from the fitted curve at half-maximal effect). The essentials:
(§2)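 We plated 500 myeloma cells per well, pinned in MIPE 4.0 compounds, and incubated for 48 hours at 37C. ATP was then quantified with CellTiter-Glo, with DMSO and media-only wells defining 100% and 0%.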

The nature of experiment [4]: Quantitative High-Throughput drug screen in 47 multiple myeloma cell lines against the NCATS MIPE library collection: EJM_DSMZ cell viability assay (AID 1918926; also: nearly all actives have a fitted effect of over 30% in size; also: potency is read from the fitted curve at half-maximal effect). Put shortly: as §2
The nature of experiment [5]: Quantitative High-Throughput drug screen in 47 multiple myeloma cell lines against the NCATS MIPE library collection: AMO1_DSMZ cell viability assay (AID 1918927; also: nearly all actives have a fitted effect of over 30% in size; also: potency is read from the fitted curve at half-maximal effect). Put shortly:
as §2

A short description of experiment [6]: Quantitative High-Throughput drug screen in 47 multiple myeloma cell lines against the NCATS MIPE library collection: ARP1_JJKsccF8 cell viability assay (AID 1918928; also: nearly all actives have a fitted effect of over 40% in size; also: potency is read from the fitted curve at half-maximal effect). The essentials: (§3)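 500 cells/well; MIPE 4.0 library pinned in; 48 h, 37 °C, 5% CO2; CellTiter-Glo ATP luminescence. Controls: DMSO = 100% viability, medium only = 0%.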
A short description of experiment [7]: Quantitative High-Throughput drug screen in 47 multiple myeloma cell lines against the NCATS MIPE library collection: Karpas620_DSMZ cell viability assay (AID 1918959). Also: nearly all actives have a fitted effect of over 30% in size. Also: potency is read from the fitted curve at half-maximal effect. The essentials:
as §1

Experiment [8] is described as follows: Quantitative High-Throughput drug screen in 47 multiple myeloma cell lines against the NCATS MIPE library collection: Karpas417_ECACC cell viability assay (AID 1918961). Also: potency is read from the fitted curve at half-maximal effect. Conditions: Karpas417 myeloma viability, CellTiter-Glo ATP luminescence, 48 h; viability (% of DMSO): at 45.8 µM (top of the series). The essentials: as §1
Experiment [9] can be described thus: Quantitative High-Throughput drug screen in 47 multiple myeloma cell lines against the NCATS MIPE library collection: ARD_JJKsccE7 cell viability assay (AID 1918929; also: potency is read from the fitted curve at half-maximal effect). Put shortly: as §2
Experiment [10] can be described thus: Quantitative High-Throughput drug screen in 47 multiple myeloma cell lines against the NCATS MIPE library collection: KMM1_JCRB cell viability assay (AID 1918960). Also: nearly all actives have a fitted effect of over 30% in size. Also: potency is read from the fitted curve at half-maximal effect. Put shortly: as §3

For `NS(=O)(=O)c1cc(Cl)c(Cl)c(S(N)(=O)=O)c1`, the call in experiment [1] was inactive. Also, the Potency entry in experiment [2], in experiment [3], in experiment [4], in experiment [5], in [7] and in experiment [8] was “inactive” each time. For the same compound, in experiment [6], the Potency was 8.33 µM (active).

In the case of `C[C@@H](N)c1ccc(C(=O)Nc2ccnc3[nH]ccc23)cc1`, the result in experiment [1] was inactive. For the same compound, the Potency in experiment [2] is 26.4 µM (active); in experiment [3] it was 26.4 µM (active); in [4], 23.5 µM (active); in experiment [5], 23.5 µM (active); in experiment [9], 26.4 µM (active).

Take `C[C@@]1(C(=O)Nc2ccc(F)nc2)CCCN1c1nc(Nc2cc(C3CC3)[nH]n2)c2cccn2n1`: the compound was classed as inactive in experiment [1]. Further, the Potency in experiment [2] is 0.166 µM (active); in experiment [3], 0.0166 µM (active); in experiment [5], 0.0935 µM (active); in [9] it was 0.001 µM (active).

Turning to `COc1ccc(-c2cc3nccn3c(Nc3ncccc3C(N)=O)n2)cc1OC`, the result in experiment [1] was inactive. The Potency in [2] was 3.32 µM (active); in experiment [3] it was 0.833 µM (active); in [4], 4.69 µM (active); in experiment [5] it was 0.469 µM (active); in experiment [6], 4.69 µM (active); in [8], 166 nM (active). Moreover, the Potency entry in [7] was “inactive”.

`COc1cc2nccc(Oc3ccc(NC(=O)Nc4cc(C)on4)c(Cl)c3)c2cc1OC`: the compound was called inactive in experiment [1]. In addition, the Potency in experiment [2] is 20.9 µM (active); in experiment [3], 18.7 µM (active); in [4], 13.2 µM (active); in experiment [5] it was 4.18 µM (active); in [9], 6.62 µM (active); in experiment [10], 3.72 µM (active).

In the case of `COc1nc(C)cnc1NS(=O)(=O)c1cccnc1-c1ccc(-c2nnco2)cc1`, the compound was called inactive in experiment [1]. In addition, the Potency result in experiment [2], in experiment [4] and in experiment [5] was “inactive” in each case.

As for `NC(=O)c1ccc(N(C(N)=O)c2c(F)cccc2F)nc1-c1ccc(F)cc1F`, the compound was called inactive in experiment [1]. In addition, the Potency entry in experiment [2], in experiment [6], in [7] and in experiment [10] was “inactive” in each case. The Potency in [3] was 5.9 µM (active).

Turning to `CC(C)(OCc1nn(Cc2ccccc2)c2ccccc12)C(=O)O`, the outcome in experiment [1] was inactive. For the same compound, the Potency entry in [2], in experiment [3], in [6], in experiment [7] and in experiment [10] was “inactive” in each case. In addition, in [4], the Potency is 9.35 µM (active).

On to `Cc1ccc2c(c1)C(=O)[C@]1(O)CCN(c3ccccc3)C1=N2`, for which, in experiment [1], the result was inactive. The Potency entry in experiment [2], in experiment [3], in [7] and in [10] was “inactive” in each case.

With `CNC(=O)c1c(-c2ccc(F)cc2)oc2cc(N(CCO)S(C)(=O)=O)c(C3CC3)cc12`, the compound was classed as inactive in experiment [1]. For the same compound, the Potency in experiment [2] was 23.5 µM (active).

Regarding `O=C(Nc1ccc(OC(F)(F)F)cc1)c1sccc1NCc1ccnc2ccccc12`, the compound was called inactive in experiment [1]. The Potency in [2] was 4.69 µM (active); in experiment [3], 5.26 µM (active); in [5] it was 23.5 µM (active); in [7], 4.69 µM (active).

Turning to `N#CC1(c2cccc(C(=O)Nc3cc(Oc4ccc5nc(NC(=O)C6CC6)sc5n4)ccc3F)c2Cl)CC1`, the result in experiment [1] was inactive. Also, the Potency was 10.5 µM (active) in [2]; 20.9 µM (active) in experiment [4]; 9.35 µM (active) in experiment [6]; 0.59 µM (active) in experiment [9]; 187 nM (active) in experiment [8]. Besides, the Potency result in experiment [3] is “inactive”.

As for `Cc1cnc(Nc2cccc(CN3CCOCC3)c2)nc1Nc1cccc(S(=O)(=O)NC(C)(C)C)c1`, in experiment [1], the outcome was inactive. Moreover, the Potency in experiment [2] is 14.8 µM (active); in [3], 4.18 µM (active); in experiment [4] it was 10.5 µM (active); in experiment [6], 5.26 µM (active); in [7], 4.69 µM (active); in experiment [8] it was 662 nM (active).

Take `CN1C(=O)C(Cc2c[nH]c3ccccc23)NC1=S` (configuration not stated): the compound was called inactive in experiment [1]. The Potency result in [2], in experiment [3], in experiment [4], in experiment [5], in experiment [6] and in [9] was “inactive” throughout. Also, the Potency result in experiment [7] and in experiment [10] was “inactive” in each case.

Regarding `CN1CCc2c(n(Cc3ccc(C(=O)NO)cc3)c3ccccc23)C1`, the call in experiment [1] was inactive. In addition, the Potency in experiment [2] is 16.6 µM (active); in experiment [3], 20.9 µM (active); in experiment [6] it was 18.7 µM (active).

On to `Cc1cnc(CNC(=O)c2c(=O)c3ccc(N4CCCN(C)CC4)nc3n3c2sc2ccccc23)cn1`, for which, in [1], the redox activity (% of DA3003) was -5.5% [at 11.5 µM]. In addition, the Potency was 12.9 µM (active) in experiment [2], 0.457 µM (active) in experiment [3], 0.512 µM (active) in experiment [5] and 9.11 µM (active) in experiment [6].

In the case of `COc1ccc(-c2nc3ccc(C4=NNC(=O)CC4C)cc3[nH]2)cc1` (configuration not stated), the compound was called inactive in experiment [1]. Also, the Potency entry in [2], in experiment [4], in [5], in experiment [6], in [7] and in [10] was “inactive” each time.

Regarding `CNC(=O)c1ccc2c(C(=Nc3cccc(CN(C)C)c3)c3ccccc3)c(O)[nH]c2c1`, the compound was classed as inactive in experiment [1]. For the same compound, the Potency result in experiment [2] and in experiment [6] was “inactive” in each case. Also, the Potency in experiment [3] is 23.5 µM (active).

Regarding `Clc1ccc(C2(c3ccc(-c4cn[nH]c4)cc3)CCNCC2)cc1`, in [1], the outcome was inactive. Further, the Potency in [2] is 20.9 µM (active); in experiment [3], 1.32 µM (active); in experiment [4], 20.9 µM (active); in experiment [6], 23.5 µM (active); in experiment [8], 6620 nM (active).

As for `CN1c2ccccc2C(=O)N2CCc3c([nH]c4ccccc34)C21` (configuration not stated), the outcome in [1] was inactive. Further, the Potency result in experiment [2], in experiment [4], in [5], in experiment [9], in experiment [7] and in [10] was “inactive” each time. In [3], the Potency is 26.4 µM (active).

Consider `CC(C)CNc1ccnc(NCc2csc(-c3ccccc3)n2)n1`, for which the call in [1] was inactive. Moreover, the Potency was 16.6 µM (active) in experiment [2]; 2.35 µM (active) in experiment [3]; 10.5 µM (active) in experiment [5]; 5.9 µM (active) in experiment [9]; 5.26 µM (active) in experiment [7]; 7.43 µM (active) in [10]. Moreover, the Potency in experiment [8] was 16600 nM (active).

In the case of `CS(=O)(=O)c1ccc(C2=C(c3ccccc3)C(=O)OC2)cc1`, the compound was called inactive in experiment [1]. The Potency entry in [2], in [4], in experiment [5], in [6], in [9] and in [7] was “inactive” each time. For the same compound, the Potency result in [10] and in [8] was “inactive” each time.

Source of the values: PubChem BioAssay (NCATS).
